# Screening results (PubChem)
# This is a sample that favours compounds with a hit; in the whole collection about 2.5% have one here.
# ANO1 activ: activates or potentiates the mouse TMEM16A chloride channel; Q8BHY3; HEK293 TMEM16A/YFP-H148Q/I152L, iodide quench fluorescence; stronger effect = lower value; B-score at 10 µM; 340,000 compounds, 0.3% hits;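 active = fluorescence-ratio B-score plate-corrected deviation score at least 3 library SD below zero, with starting fluorescence score within 5 deviations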;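 also: channel opened by trigger with iodide after compound preincubation; score built on the fluorescence ratio of max minus min over baseline; more negative score means more quench and so TMEM16A activation or potentiation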
# aSyn UTR inh: MLPCN primary screen, SNCA 5' untranslated region; alpha-synuclein 5'UTR reporter, inhibitor activity; inhibition, % (tested at 7.5 µM); 300,000 compounds, 0.82% hits; AID 1813; in the data active = inhibition above about 60%; inconclusive = no clear call, values can overlap the other calls;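 also: H4 neuroglioblastoma cells stably carrying SNCA 5'UTR luciferase fusion; 0% = DMSO wells and 100% = positive control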
# Jurkat NFkB inh: inhibitors of the PMA/ionomycin-induced NF-kB reporter in Jurkat cells. inhibition, % at 4 µM. 330,000 compounds, 0.53% hits. PMA/ionomycin-induced NF-kB luciferase reporter, luminescence; in the data active = inhibition above about 50%
# ANO1 block: blocks the mouse calcium-activated chloride channel TMEM16A. AID 588511. normalized B-score (activity score, 25-100; higher = stronger inhibition) at 10 µM. HEK293 TMEM16A/YFP iodide influx fluorescence, ionomycin. 310,000 compounds, 1.2% hits;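 active = ratio plate-corrected score three or more library SD toward inhibition, starting fluorescence score within five deviations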;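 also: score derived from kinetic fluorescence span divided by baseline fluorescence per well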
# KLF5 inh: suppresses KLF5 promoter-driven expression; inhibition, % at 5 µM; 290,000 compounds, 0.23% hits; AID 1700; DLD-1 KLF5 promoter-luciferase reporter, luminescence;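 active = inhibition above a per-plate limit of that plate's mean compound inhibition plus 3 SD, cut at about 60% in these data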;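 also: 0% = DMSO wells and 100% = LY294002 at 200 µM; higher means less KLF5 promoter-driven luciferase light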
# 697 NFkB inh: lowers PMA/ionomycin-induced NF-kB signal in 697 B cells; 697 B-cell NF-kB luciferase reporter, 16 h; inhibition, % at 4 µM; 330,000 compounds, 0.33% hits; AID 435022; in the data active = inhibition above about 35%
# 697 NFkB conf: inhibitors of the PMA/ionomycin-induced NF-kB reporter in 697 B cells, retest | shares compounds with 697 NFkB inh | 697 B-cell NF-kB luciferase, 16 h | inhibition, % at 4 µM | 2,000 compounds, 35% hits; in the data active = inhibition mostly above about 28%, no sharp cut-off; inactive = mostly below about 22%
# An asterisk follows results filed as active; i = inactive; ? = inconclusive; / = not tested or not shown.
SMILES,ANO1 activ,aSyn UTR inh,Jurkat NFkB inh,ANO1 block,KLF5 inh,697 NFkB inh,697 NFkB conf
CC(C)(C)c1ccc(C(=O)NC(=S)Nc2ccc(N3CCOCC3)cc2)cc1,i,-24,-59,i,-28,-334,13
CCOC(=O)Cc1c(C)nc2c(-c3ccccc3)cnn2c1C,i,-70,-20,i,-38,-23,/
COc1cc(/C=N/n2cnc3c(sc4nc(C)cc(C)c43)c2=O)ccc1O,/,-40,-9,i,2,-14,/
COc1ccccc1C(=O)NC(=S)Nc1cccnc1Cl,i,11,-125,i,38,-250,-332
NC(=O)c1cc(S(=O)(=O)N2CCOCC2)cs1,i,-7,1,i,-26,2,/
COC(=O)c1c(NC(=O)c2ccco2)sc(C(=O)N2CCCC2)c1C,/,13,-12,i,-18,7,/
Cc1ccsc1C(=O)N1CCCC(CO)(Cc2ccccc2)C1 (configuration not stated),i,-46,-14,i,-18,-46,/
O=C(Nc1ccc(S(=O)(=O)NCCc2ccccc2)cc1)c1ccco1,i,0,10,i,-29,6,/
Cc1c(C(C)C)c(=O)n(-c2ccc(S(=O)(=O)NC3CCCCC3)cc2)n1C,i,14,33,i,-4,-42,/
COc1ccc(CC(=O)Nc2ccc(N3CCOCC3)cc2)cc1S(=O)(=O)N1CCOCC1,i,-4,4,i,-18,39*,-7
CN1CCN(NC(=O)/C=C/c2ccc(C(C)(C)C)cc2)CC1,i,-9,-19,i,-2,-8,/
CCOC(=O)C1CCCCN1C(=O)CCc1c(C)nc2cc(-c3ccccc3)nn2c1C (configuration not stated),i,76*,20,i,-13,35*,27
Cc1cccc(NC(=O)c2cc3n(n2)C(C(F)(F)F)CC(c2ccc4c(c2)OCO4)N3)c1 (configuration not stated),i,8,17,i,-10,36*,3
CC1CCN(c2c(NCc3ccc(C(=O)N4c5ccccc5CC4C)cc3)c(=O)c2=O)CC1 (configuration not stated),i,10,22,i,-30,43*,39*
C=CCn1c(COc2ccc(F)cc2)nnc1SC(C)C(=O)NCC1CCCO1 (configuration not stated),i,/,0,/,/,8,/
CC(=O)Nc1cccc(C(=O)/C=C/c2ccc(/C=C/C(=O)c3cccc(NC(C)=O)c3)cc2)c1,/,-129,13,i,5,-293,-46
COc1ccc(-c2nsc3c(N4CCCC4)ncnc23)cc1,i,70*,-77,i,-127,-458,-348
O=C(Nc1cc(Br)ccc1O)c1cc(-c2ccccc2)on1,i,-131,-32,/,-113,-181,/
CCOc1cc(/C=C(/C#N)c2nc3ccccc3[nH]2)ccc1Oc1ccc([N+](=O)[O-])cn1,i,0,9,i,-36,40*,7
Cc1ccccc1OCc1nc(-c2ccc(NC(=O)c3cccs3)cc2)no1,i,-277,-46,i,-68,-54,/
CCCCNC(=O)c1c(N)n(/N=C/c2ccccn2)c2nc3ccccc3nc12,/,-60,-1,i,1,47*,44*
CN(/N=C/c1ccc(N(C)C)cc1)C1=NS(=O)(=O)c2ccccc21,i,-97,35,i,-9,-47,/
Cn1c(=O)cc(Nc2ccccc2)c2c(=O)n(-c3ccccc3)c(=O)n(-c3ccccc3)c21,i,-8,-7,i,19,43*,32*
COc1ccc(-c2noc(N3CCC(C(=O)Nc4ccc(OC)c(OC)c4)CC3)n2)cc1,i,27,17,i,-41,47*,38*
CC(=O)/C(C#N)=C1\NC(=O)C(Cc2ccc(C)c(Cl)c2)S1 (configuration not stated),i,36,3,i,21,i,-492
SMILES,ANO1 activ,aSyn UTR inh,Jurkat NFkB inh,ANO1 block,KLF5 inh,697 NFkB inh,697 NFkB conf
Cc1cc(N2CCN(C(c3ccccc3)c3ccccc3)CC2)n2ncnc2n1,i,-30,-6,i,-12,-19,/
Cc1ccc(-c2nc(-c3ccccn3)no2)cc1[N+](=O)[O-],i,46,-87,i,-57,-124,/
O=C(O)c1ccc(N=NNc2cccc([N+](=O)[O-])c2)cc1,i,-107,-25,i,-107,-142,/
O=C(c1ccc(CS(=O)Cc2ccc(Cl)cc2)o1)N1CCN(c2cccc(Cl)c2)CC1 (configuration not stated),i,-5,21,i,-9,-12,/
CCN(CC)S(=O)(=O)c1ccc(NC(=O)c2ccccc2N(C)S(C)(=O)=O)cc1,i,19,5,i,-22,16,/
Oc1c(C(c2ccc(Cl)cc2)N2CCCC2)cc(Cl)c2cccnc12 (configuration not stated),i,33,0,i,51,-23,/
Cc1ccc2[nH]c(CSc3ccccc3)cc(=O)c2c1,i,-6,-32,i,-15,-8,/
COc1ccc(-c2cc3cc4c(cc3cn2)OCO4)cc1,i,/,-4,/,/,-279,-352
CCN(CC)C(=O)c1ccc(S(=O)(=O)Cc2ccc(C)cc2)c([N+](=O)[O-])c1,i,-32,7,i,-23,40*,39*
CC(C)NC(=O)c1ccc2c(=O)n(CC3CCCO3)c(=S)[nH]c2c1 (configuration not stated),i,-5,0,i,-23,36*,0
O=C(Nc1ccon1)c1cc2c(s1)CCCCCC2,i,-167,-72,i,-140,-21,/
CCOC(=O)c1c(C)n(-c2ccc(C)cc2)c2ccc(OCC(O)CN3CCN(C)CC3)cc12 (configuration not stated),i,/,/,/,12,/,/
CCOC(=O)c1c(-c2ccccc2)oc2ccc(OCC)cc12,i,18,-9,i,8,14,/
CCN(C(=O)CSc1nc2scc(-c3ccccc3)c2c(=O)n1N)C1CCS(=O)(=O)C1 (configuration not stated),i,/,/,/,/,/,/
Cc1c(CC(=O)NCCCC(=O)O)c(=O)oc2cc3c(cc12)CCC(C)(C)O3,i,51,-2,i,25,52*,51*
Cc1nc(Cl)c(C(=O)NCc2ccccc2)c(C)c1Cl,i,-5,-7,i,-9,-5,/
COc1ccc(NC(=O)c2cc(CC(C)C)nc3ccccc23)cc1,i,52,38,i,-2,-287,-345
